Experimental data reported in PubChem BioAssay (NCI).
This is part of a sample that, as a whole, favours compounds with a hit. Of some 79,000 tested, about 15% had one in any assay. Calls of active or inactive are those of the source. No stated cut-off is given here; in the data, active means growth inhibition above about 70%; inactive means the rest.

Tests used:
[1] = NCI Yeast Anticancer Drug Screen. Data for the mec2-1 strain (AID 157); settings: S. cerevisiae mec2-1 strain, hits give high values
Outline: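 mec2-1 yeast strain, carrying an alteration in DNA damage repair or cell cycle control, was exposed to compounds; growth inhibition was measured relative to vehicle-treated controls.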

[2] = NCI Yeast Anticancer Drug Screen. Data for the sgs1 mgt1 strain (AID 161);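 further: 0% = growth of cultures given vehicle only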; settings: S. cerevisiae sgs1 mgt1 strain, hits give high values
Outline: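 Percent growth inhibition was derived by comparing compound-exposed mutant yeast with vehicle-exposed cultures. The strain carries alterations in DNA damage repair.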

[3] = NCI Yeast Anticancer Drug Screen. Data for the CLN2oe strain (AID 163);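 further: 0% = growth of vehicle-only control cultures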; settings: S. cerevisiae CLN2oe strain, hits give high values
Outline: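 Yeast cells carrying a defined cell-cycle control alteration were exposed to test compounds. Growth inhibition was scored against vehicle-treated control cultures.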

[4] = NCI Yeast Anticancer Drug Screen. Data for the bub3 strain (AID 167); settings: S. cerevisiae bub3 mutant strain, hits give high values
Outline: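 Steps: expose the mutant yeast strain to compound; grow alongside vehicle-treated cultures; measure growth; express inhibition against the vehicle cultures.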

[5] = NCI Yeast Anticancer Drug Screen. Data for the wt2 strain (AID 169);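 further: 0% = growth of vehicle-treated yeast cultures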; settings: S. cerevisiae wt2 strain growth inhibition, hits give high values
Outline: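 Yeast cells were exposed to test compounds, and growth inhibition was measured relative to vehicle-treated controls.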

[6] = NCI Yeast Anticancer Drug Screen. Data for the sgs1 strain (AID 173);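 further: 0% = growth of vehicle-only control cultures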; settings: S. cerevisiae sgs1 mutant, hits give high values
Outline: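 Yeast mutant strains carrying defined defects in DNA damage repair or cell cycle control were exposed to test compounds. Growth inhibition was scored against vehicle-treated controls.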

[7] = NCI Yeast Anticancer Drug Screen. Data for the mlh1 rad18 strain (AID 175); settings: S. cerevisiae mlh1 rad18 strain growth inhibition, hits give high values
Outline: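 Growth inhibition of the yeast strain was measured after compound exposure and expressed relative to vehicle-treated controls. The strain carries defined defects in DNA damage repair.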

[8] = NCI Yeast Anticancer Drug Screen. Data for the rad18 strain (AID 177); settings: S. cerevisiae rad18 mutant growth inhibition, hits give high values
Outline: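 Yeast carrying a defined DNA damage repair alteration were exposed to compounds. Growth inhibition was expressed relative to vehicle-treated controls.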

[9] = at 5.0 µM (retest, dose inferred, filed as 0.5)
[10] = at 50.0 µM (retest, dose inferred, filed as 5.0)

Measured: growth inhibition

COC(=O)/C=C1/OC(c2ccc(Br)cc2)=C(Br)C1=O
active: [1]; [10] 85% | [1]; at 100.0 µM 71% | [2]; at 50.0 µM 86.2% | [4]; at 33.0 µM 70% | [4]; at 50.0 µM 72.8% | [4]; at 100.0 µM 95% | [5]; at 33.0 µM 76% | [5]; at 100.0 µM 95% | [8]; at 100.0 µM 92%
inactive: [1]; [9] 18% | [1]; at 11.0 µM -5% | [1]; at 33.0 µM 8% | [1]; at 50.0 µM 18.8% | [2]; [9] 12% | [2]; [10] 16% | [3]; at 1.2 µM 8% | [3]; at 3.7 µM 10% | [3]; at 11.0 µM 10% | [3]; at 33.0 µM 26% | [3]; at 100.0 µM 59% | [4]; at 1.2 µM 20% | [4]; at 3.7 µM 6% | [4]; [9] 32% | [4]; at 11.0 µM -12% | [4]; [10] 40% | [5]; at 1.2 µM -25% | [5]; at 3.7 µM -22% | [5]; at 11.0 µM -20% | [6]; at 1.2 µM -18% | [6]; at 3.7 µM -16% | [6]; at 11.0 µM -17% | [6]; at 33.0 µM -27% | [6]; at 100.0 µM 16% | [7]; [9] 11% | [7]; [10] 49% | [8]; at 1.2 µM -30% | [8]; at 3.7 µM -14% | [8]; at 11.0 µM -12% | [8]; at 33.0 µM 41%
